# Compound activity: PubChem, National Center for Advancing Translational Sciences (NCATS)
# HT1080NT lethal: qHTS for induction of synthetic lethality in tumor cells producing 2HG: qHTS for the HT-1080-NT fibrosarcoma cell line; Potency, µM (series often up to 46.1 µM), for inactives: top-dose activity, negative = less viability, usual class: cytotoxic; AID 686970, 2013; hit rate 1.6% among 360,000; HT-1080-NT fibrosarcoma viability, CellTiter-Glo ATP luminescence, 48 h;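 also: NT is the 2HG producing partner of a matched IDH1 knockdown line; potency is read from the fitted curve at half-maximal effect; 0% = DMSO-treated cells and -100% = media-only wells without cells; nearly all actives have a fitted effect of over 55% in size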
#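 Viability by CellTiter-Glo luminescence after 48 h compound exposure at 37C of HT-1080-NT cells (750/well, RPMI, 5% FBS). % activity scaled between DMSO wells and medium-only wells, then curve-fitted and categorized by curve class.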
# TDP1 cell CPT: qHTS for Inhibitors of human tyrosyl-DNA phosphodiesterase 1 (TDP1): qHTS in cells in presence of CPT; chicken DT40 Tdp1-/-;hTDP1 cells + 20 nM CPT, ATP luminescence, 48 h; Potency, µM (highest dose often 46.2 µM), inactives show at the highest dose activity change, negative = growth inhibition, usual class: inhibitors; AID 686979, 2013; hit rate 12% among 420,000; also: potency is read from the fitted curve at half-maximal effect; nearly all actives have a fitted effect of over 55% in size
#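 Chicken DT40 Tdp1-/- cells complemented with human TDP1, 400 cells/well, exposed to compounds plus 20 nM camptothecin for at least 48 h at 37 C; viability read as ATP content by CellTiter-Glo luminescence.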
# HT1080 IDH1KD tx: qHTS for induction of synthetic lethality in tumor cells producing 2HG: qHTS for the HT-1080-IDH1KD cell line | HT-1080 IDH1 knockdown viability, ATP luminescence, 48 h | Potency, µM (series often up to 46.1 µM), without a hit: top-dose activity, negative = toxicity, actives largely listed as cytotoxic | hit rate 2% among 360,000 | AID 686971, 2013;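 also: potency is read from the fitted curve at half-maximal effect; 0% = DMSO wells and -100% = cell-free medium wells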
#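 Knockdown cells (IDH1KD HT-1080) received compounds 2 h after plating at 750 cells/well and were kept 48 h at 37 °C in 5% FBS RPMI. A CellTiter-Glo luminescence read gave % activity for curve fitting.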
# IL-1B inflam inh: qHTS for Inhibitors of Inflammasome Signaling: IL-1-beta AlphaLISA Primary Screen; THP-1 LPS/ATP IL-1B secretion, AlphaLISA, 16 h; active compounds read low; activity change, % at 57.5 µM; hit rate 4.7% among 360,000; in the data active = activity change below about -50%; inconclusive = mostly about -30% to -49%
#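 THP-1 cells pretreated 1 hr with compounds (up to 57.5 uM final), then stimulated with LPS (250 ng/mL final) plus ATP (1.25 mM final); secreted IL-1B measured by AlphaLISA after 16 hr, decreased signal indicating inhibition.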
# DT40 TDP1 no CPT: qHTS for Inhibitors of human tyrosyl-DNA phosphodiesterase 1 (TDP1): qHTS in cells in absence of CPT; DT40 Tdp1-/- hTDP1 cells, no CPT, ATP luminescence, 48 h; Potency, µM (titrated, usually from 46.2 µM), without a hit: top-dose activity change, negative = growth inhibition, actives largely listed as inhibitors; hit rate 15% among 420,000; also: potency is read from the fitted curve at half-maximal effect; nearly all actives have a fitted effect of over 55% in size
#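 Stably hTDP1-transfected Tdp1-null chicken DT40 cells were treated with library compounds minus camptothecin and grown for at least 48 hr at 37 °C, after which cellular ATP was quantified by luminescence.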
# Numbers without * were called inactive; ? = inconclusive; / = no result given; [ ] = remark or other dose. An excerpt weighted towards active compounds, which were near 19% of everything screened. Unless noted, calls follow the shape of the dose curve; as a rule, active = well fitted curve in the direction sought with a large enough effect; inconclusive = small, poorly fitted or top-dose-only effect, or another doubt; inactive = no such curve, though single readings can be large; an effect the other way counts as inactive or inconclusive. Unless noted, % is scaled to controls: 0 for no effect and ±100 for the full control effect.
SMILES,HT1080NT lethal,TDP1 cell CPT,HT1080 IDH1KD tx,IL-1B inflam inh,DT40 TDP1 no CPT
COc1cc(C[C@@H](C)N)c(OC)cc1I,25%,?,5%,-64*,?
O=c1oc2ccccc2cc1-c1cn2cc(Cc3ccc(F)cc3)sc2n1,/,5.2µM*,/,/,2.1µM*
COC(=O)C1=C(c2c(C)noc2C)C[C@@H]2CC[C@H]1N2C(=O)N1CCC(O)(c2ccc(Cl)cc2)CC1,4%,?,4%,-5,21µM*
C=C1CC[C@@]2(O)[C@H]3Cc4ccc(O)c5c4[C@@]2(CCN3CC2CC2)[C@H]1O5,-16%,1%,9%,0,1%
CC(=NCC1CCCO1)c1c(O)n(C)c(=O)n(C)c1=O (centres undefined),1%,-7%,0%,13,-1%
CCc1ccc(-n2nc(C)c3c(C(=O)NCCc4ccc(OC)c(OC)c4)cc(C)nc32)cc1,/,18µM*,/,/,18µM*
CCC(C)C1NC(=O)C(C(C)=O)=C1O (centres undefined),21%,16µM*,1%,26,?
CC[C@H]1[C@@H]2C[C@H]3[C@@H]4N(C)c5ccccc5[C@]45C[C@@H](C2[C@H]5O)N3[C@@H]1O (some centres undefined),/,?,/,/,-26%[21.1 µM]
COC(=O)C1=CO[C@@H](C)[C@@H]2CN3CC[C@]4(C(=O)Nc5c4ccc(OC)c5OC)[C@H]3C[C@H]12,/,8%[9.04 µM],/,/,-7%[9.04 µM]
COc1cccc(CN2CCN(C(=O)Cc3ccccc3OC)CC2)c1,-1%,0%,-1%,-7,-28%
Cc1cc(C)c(C)c(C(O)(C(=O)O)c2ccccc2)c1 (centres undefined),9%,0%,-8%,-4,5%
CCC1(CC)C(=O)NC(=O)N(C)C1=O,/,12%,/,/,-13%
Cc1ccc(CNC(=O)c2ccc(CSc3nc4ccncc4n3Cc3ccc(C)cc3)cc2)cc1,/,5.2µM*,/,/,8.2µM*
Nc1ccc(CCN2CCN(c3cccc(C(F)(F)F)c3)CC2)cc1,-27%,?,-23%,-10,23µM*
O=C(c1ccc2c3c(cccc13)CC2)C1CCCN(CC2CC2)C1 (centres undefined),?,18µM*,16µM*,-117*,23µM*
C[C@]12CC[C@@H]3c4ccc(OC(=O)N(CCCl)CCCl)cc4CC[C@H]3[C@@H]1CC[C@@H]2OP(=O)(O)O,/,3%,/,/,-3%
O=C1CN=C(c2ccccc2)c2cc(Br)ccc2N1Cc1cc(=O)n2ccccc2n1,8%,?,10%,-15,?
COC(=O)c1ccc(N2C(=O)CC(N3CCC(n4c(=O)[nH]c5ccccc54)CC3)C2=O)cc1 (centres undefined),-2%,?,-1%,-2,-25%
CCCNC(=O)c1cc2c(c(-c3cccc(-c4cc5ccccc5o4)c3)n1)[C@H](CCO)N(C(=O)NC(C)C)C2,?,8.2µM*,?,-72*,12µM*
Cc1ccc(Cn2c(=O)n(CCCCC(=O)NCc3ccccc3Cl)c(=O)c3ccccc32)cc1,/,4.6µM*,/,/,5.2µM*
CN(CCc1nnc(N)s1)[N+](=O)[O-],10%,-4%,4%,17,-6%
CC(C)c1ccc(C2NCc3ccccc3-n3cccc32)cc1 (centres undefined),-13%,?,0%,-10,21µM*
CCN(CC)C(=O)c1cccc(-c2csc(C(C)(O)c3ccccc3)n2)c1 (centres undefined),?,?,-2%,4,?
N=C(N)c1c(O)n(C2CCCCC2)c(=O)n(C2CCCCC2)c1=O,16µM*,?,21µM*,?,?
Cc1cccc(Cn2cccc(C(=O)Nc3cc(C)on3)c2=O)c1,/,-23%,/,/,-23%
COc1ccc(C(c2nnnn2-c2c(C)cccc2C)N2CCC(n3c(=O)[nH]c4ccccc43)CC2)cc1 (centres undefined),?,8.2µM*,?,-92*,9.2µM*
